From PubChem BioAssay come the findings set out here.

Structures are written as SMILES. Calls of active or inactive are those of the source.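 Rule for the calls, unless noted: active = fluorescence slope higher than the sample average by over 3 SD (cut at about -0.22 in these data, passing the limit was not always enough); inactive = the rest.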

Broadly, the inhibition is the relative decrease from the control value, in per cent.

System in the first assay: not listed separately
Kind of assay: endothelial E-selectin expression blockers – imaging, HUVEC, immunofluorescence, MLSMR starter and 10KST1 sets, primary screen (AID 487;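 active = visually confirmed hit in the image check and inhibition above 20%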;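 for inhibition: signal is fraction of cell area covered by stained E-selectin grains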;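 for nuclei count: 100% = median nuclei count of all wells on the same plate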). The note with it: HUVEC TNFalpha-induced E-selectin immunofluorescence imaging, at 2 µM; inhibition: stronger effect = higher value; nuclei count: measured here: cell number, toxicity.
On to `CN1C(=O)CCC1(O)c1ccccc1` (centres undefined), for which the nuclei count amounted to 103% and the inhibition was -51.3% (inactive).

Regarding `Cc1cc(=O)n(C)c(=O)n1CCCCCN1CCCC1`, the nuclei count is 102% and the inhibition was -52% (inactive).

For the molecule `COc1ccc(N2CCN(Cc3nc4c(c(=O)[nH]c(=O)n4C)n3CC(C)=O)CC2)cc1`, the nuclei count was determined as 119% and the inhibition was -37.3% (inactive).

On to `COC(=O)c1ccccc1NC(=O)CSc1nc2c(c(=O)n(C)c(=O)n2C)n1C`, for which the nuclei count was 119% and the inhibition was 9.9% (inactive).

For the molecule `Cc1csc2ncc(C(=O)Nc3ccccc3Cl)c(=O)n12`, the inhibition was -12.3% (inactive) and the nuclei count came to 116%.

With `Cc1nc(-c2cccc(N)c2)cs1`, the inhibition is -35.4% (inactive) and the nuclei count was 132%.

Turning to `Cn1c(=O)c2c([nH]c(=O)n2C)n(C)c1=O`, the nuclei count was determined as 101% and the inhibition is 16.9% (inactive).

`COc1ccc(NC(=O)c2cc(C3CC3)on2)c(OC)c1`: the nuclei count turned out to be 107% and the inhibition is -29.1% (inactive).

For `Cc1nnc(SCc2cc(=O)[nH]c(N3CCCCC3)n2)s1`, the inhibition is 14.7% (inactive) and the nuclei count was 107%.

Turning to `CCN1CCN(Cc2nc3c(c(=O)[nH]c(=O)n3C)n2Cc2ccccc2Cl)CC1`, the nuclei count came out at 95.5% and the inhibition is -20.8% (inactive).

In the case of `CSc1ccc(-c2nc(CSCC(=O)N3CCOCC3)c(C)o2)cc1`, the inhibition is -16.1% (inactive) and the nuclei count is 101%.

For `Cc1ccc(OCCN2CCN(C(=O)CCC(=O)Nc3nnc(C)s3)CC2)cc1`, the inhibition is -18.9% (inactive) and the nuclei count was determined as 100%.

As to `COc1ccccc1NC(=O)Cc1noc(CSc2cc(C)c3ccccc3n2)n1`, the inhibition is -160% (inactive) and the nuclei count is 95.9%.

`COc1cc2nc(SCC(=O)NC3CC3)n(CCC3=CCCCC3)c(=O)c2cc1OC`: the inhibition is -35.1% (inactive) and the nuclei count was 108%.

On to `Cc1oc2cc3c(C(=O)OCCN(C)C)c(C)oc3cc2c1C(=O)OCCN(C)C`, for which the nuclei count stood at 92.4% and the inhibition is -44.7% (inactive).

Turning to `CCN(CCCNC(=O)C1CCN(S(=O)(=O)c2cccc3nonc23)CC1)Cc1ccccc1`, the nuclei count turned out to be 110% and the inhibition is -72.5% (inactive).

As to `CCCCn1c(NCCC)nc2c1c(=O)[nH]c(=O)n2C`, the nuclei count was 124% and the inhibition was -38% (inactive).

Turning to `N#Cc1ccccc1Cn1c(=O)n(Cc2ccc(C(=O)NCc3ccco3)cc2)c(=O)c2ccccc21`, the inhibition was -47.4% (inactive) and the nuclei count is 92.1%.

On to `CCOCCCn1c(=S)[nH]c2cc3c(cc2c1=O)OCO3`, for which the nuclei count was found to be 103% and the inhibition is -12.7% (inactive).

For the molecule `CCCSc1nnc(-c2ccccc2NC(=O)CC)c(=O)[nH]1`, the inhibition is -43.8% (inactive) and the nuclei count is 96.6%.

Take `CC(C)Cc1nnc(NC(=O)CCC(=O)N2CCOCC2)s1`: the nuclei count was found to be 102% and the inhibition is 17.3% (inactive).

In the case of `O=C(Nc1ccncc1)C1c2ccccc2Oc2ccccc21`, the nuclei count amounted to 102% and the inhibition is 19.9% (inactive).

For the molecule `O=[n+]1cc(-c2ccc(F)cc2)n([O-])c2c1CCC2`, the nuclei count was 108% and the inhibition is -70% (inactive).

Consider `COCCn1nnnc1CN(CCCN1CCOCC1)Cc1cc2c(C)ccc(C)c2[nH]c1=O`, for which the inhibition was 19.5% (inactive) and the nuclei count came out at 92.4%.

Take `CSc1ccc(S(=O)(=O)Nc2cccc(F)c2)cc1`: the nuclei count was found to be 96.9% and the inhibition was -34.7% (inactive).

The next assay deals with Voltage-gated potassium channel subunit beta-2 (Rattus norvegicus) (UniProt P62483). Put plainly: inhibitors of rat Kvbeta2 reductase activity – biochemical, NADPH fluorescence, primary screen (AID 622).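 Note: slope of raw intensity against log time taken from 70 to 1610 s.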 The following applies: recombinant KvBeta, 4-cyanobenzaldehyde reduction, at 10 µM, stronger effect = higher value.
Chain of Voltage-gated potassium channel subunit beta-2 (Rattus norvegicus) (P62483 whole entry, looked up): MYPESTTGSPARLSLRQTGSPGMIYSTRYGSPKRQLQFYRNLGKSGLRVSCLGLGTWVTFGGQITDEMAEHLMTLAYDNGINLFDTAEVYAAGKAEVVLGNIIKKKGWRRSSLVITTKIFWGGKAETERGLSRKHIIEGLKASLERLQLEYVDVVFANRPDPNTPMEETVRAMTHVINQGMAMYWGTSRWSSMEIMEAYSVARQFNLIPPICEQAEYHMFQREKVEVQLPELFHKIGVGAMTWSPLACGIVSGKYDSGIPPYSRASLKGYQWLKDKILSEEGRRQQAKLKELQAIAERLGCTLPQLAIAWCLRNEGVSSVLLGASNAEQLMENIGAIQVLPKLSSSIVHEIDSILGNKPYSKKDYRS
On to `N#CCCN1CCN(S(=O)(=O)c2ccc(S(=O)(=O)NC3CCCCC3)cc2)CC1`, for which the fluorescence slope is -0.584 (inactive).

On to `CCCN(CCC)C(=O)c1c(C)[nH]c(C(=O)OCC)c1C`, for which the fluorescence slope was -0.605 (inactive).

`c1ccc2c(c1)CC(N1CCCCC1)c1ccccc1N2` (centres undefined): the fluorescence slope was -0.41 (inactive).

For the molecule `CCOC(=O)N1CCN(C(=O)CSc2nnc(Cc3ccccc3)o2)CC1`, the fluorescence slope is -0.525 (inactive).

`COc1ccc(CCNS(=O)(=O)c2ccc3oc(C(=O)O)c(C)c3c2)cc1OC`: the fluorescence slope was -0.444 (inactive).

As to `Cc1cc(NC(=O)CSc2nc3c(c(=O)n2Cc2ccccc2)SC(C)C3)no1` (centres undefined), the fluorescence slope is -0.417 (inactive).

Take `c1ccc(OCc2nc(-c3ccccc3)no2)cc1`: the fluorescence slope was -0.539 (inactive).

Regarding `CC1CCN(C(=O)CCNS(=O)(=O)c2ccccc2)CC1`, the fluorescence slope was -0.605 (inactive).

With `COc1ccccc1Oc1coc2c(CN3CCN(C)CC3)c(O)ccc2c1=O`, the fluorescence slope was -0.0185 (active).

Take `CCS(=O)(=O)N1CCCC(C(=O)NCc2ccccc2Cl)C1` (centres undefined): the fluorescence slope was -0.608 (inactive).

Turning to `Cc1ccc(NC(=O)c2ccco2)c(NC(=O)c2cccs2)c1`, the fluorescence slope was -0.375 (inactive).

Turning to `Cc1cccc(-n2nc3c(c2NC(=O)CCC2CCCCC2)CS(=O)C3)c1C` (centres undefined), the fluorescence slope was -0.427 (inactive).

Consider `Cc1nc(N)c(C#N)c(-c2cccnc2)c1C`, for which the fluorescence slope was -0.411 (inactive).

`COc1ccc(N2CCN(C(=O)C(C)(C)Oc3ccc(Cl)cc3)CC2)cc1`: the fluorescence slope is -0.564 (inactive).

Turning to `CN1C(=O)CCC1(O)c1ccccc1` (centres undefined), the fluorescence slope was -0.392 (inactive).

In the case of `Cc1cc(=O)n(C)c(=O)n1CCCCCN1CCCC1`, the fluorescence slope is -0.51 (inactive).

As for `COc1ccc(N2CCN(Cc3nc4c(c(=O)[nH]c(=O)n4C)n3CC(C)=O)CC2)cc1`, the fluorescence slope is -0.578 (inactive).

In the case of `COC(=O)c1ccccc1NC(=O)CSc1nc2c(c(=O)n(C)c(=O)n2C)n1C`, the fluorescence slope is -0.382 (inactive).

Consider `Cc1csc2ncc(C(=O)Nc3ccccc3Cl)c(=O)n12`, for which the fluorescence slope was -0.486 (inactive).

With `Cc1nc(-c2cccc(N)c2)cs1`, the fluorescence slope is -0.514 (inactive).

As for `Cn1c(=O)c2c([nH]c(=O)n2C)n(C)c1=O`, the fluorescence slope is -0.435 (inactive).

For the molecule `COc1ccc(NC(=O)c2cc(C3CC3)on2)c(OC)c1`, the fluorescence slope was -0.587 (inactive).

On to `Cc1nnc(SCc2cc(=O)[nH]c(N3CCCCC3)n2)s1`, for which the fluorescence slope is -0.592 (inactive).

As for `CCN1CCN(Cc2nc3c(c(=O)[nH]c(=O)n3C)n2Cc2ccccc2Cl)CC1`, the fluorescence slope was -0.583 (inactive).

On to `CSc1ccc(-c2nc(CSCC(=O)N3CCOCC3)c(C)o2)cc1`, for which the fluorescence slope was -0.523 (inactive).

Turning to `Cc1ccc(OCCN2CCN(C(=O)CCC(=O)Nc3nnc(C)s3)CC2)cc1`, the fluorescence slope is -0.318 (inactive).

As for `COc1ccccc1NC(=O)Cc1noc(CSc2cc(C)c3ccccc3n2)n1`, the fluorescence slope was -0.337 (inactive).

On to `COc1cc2nc(SCC(=O)NC3CC3)n(CCC3=CCCCC3)c(=O)c2cc1OC`, for which the fluorescence slope was -0.427 (inactive).

As to `Cc1oc2cc3c(C(=O)OCCN(C)C)c(C)oc3cc2c1C(=O)OCCN(C)C`, the fluorescence slope was -0.412 (inactive).

`CCN(CCCNC(=O)C1CCN(S(=O)(=O)c2cccc3nonc23)CC1)Cc1ccccc1`: the fluorescence slope was -0.43 (inactive).

Regarding `CCCCn1c(NCCC)nc2c1c(=O)[nH]c(=O)n2C`, the fluorescence slope is -0.402 (inactive).

Consider `N#Cc1ccccc1Cn1c(=O)n(Cc2ccc(C(=O)NCc3ccco3)cc2)c(=O)c2ccccc21`, for which the fluorescence slope is -0.5 (inactive).

On to `CCOCCCn1c(=S)[nH]c2cc3c(cc2c1=O)OCO3`, for which the fluorescence slope is -0.489 (inactive).

On to `CCCSc1nnc(-c2ccccc2NC(=O)CC)c(=O)[nH]1`, for which the fluorescence slope is -0.412 (inactive).

Regarding `CC(C)Cc1nnc(NC(=O)CCC(=O)N2CCOCC2)s1`, the fluorescence slope is -0.422 (inactive).

Consider `O=C(Nc1ccncc1)C1c2ccccc2Oc2ccccc21`, for which the fluorescence slope was -0.201 (inactive).

For the molecule `O=[n+]1cc(-c2ccc(F)cc2)n([O-])c2c1CCC2`, the fluorescence slope is -0.587 (inactive).

`COCCn1nnnc1CN(CCCN1CCOCC1)Cc1cc2c(C)ccc(C)c2[nH]c1=O`: the fluorescence slope is -0.49 (inactive).

As to `CSc1ccc(S(=O)(=O)Nc2cccc(F)c2)cc1`, the fluorescence slope is -0.408 (inactive).
